Shown are actives, neighbours in structure and some others; about 0.98% of the full set was active somewhere.
C-LANA FP: KSHV C-LANA DNA binding inhibition. 0.078% of 340,000 active. MBP-C-LANA/FAM-LBS DNA binding, fluorescence polarization. inhibition, % at 9 µM. AID 504423;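 active = highest replicate inhibition at or above 60% at 9 µM, even if other replicates fall short; inactive = all replicates below 60% inhibition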
Keap1-Nrf2 PPI: inhibitors of human Keap1-Nrf2 protein-protein interaction. AID 504523. Keap1 Kelch-Nrf2 peptide fluorescence polarization, 1536-well. 0.15% of 340,000 active. Q14145. inhibition, % at 9.4 µM; in the data active = inhibition above about 12%;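 note: human Keap1 Kelch domain with fluorescein labeled Nrf2 9mer peptide probe; higher means more block of Keap1 binding to Nrf2 peptide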
Target sequence (Q14145 whole entry, looked up, the tested form may be a part): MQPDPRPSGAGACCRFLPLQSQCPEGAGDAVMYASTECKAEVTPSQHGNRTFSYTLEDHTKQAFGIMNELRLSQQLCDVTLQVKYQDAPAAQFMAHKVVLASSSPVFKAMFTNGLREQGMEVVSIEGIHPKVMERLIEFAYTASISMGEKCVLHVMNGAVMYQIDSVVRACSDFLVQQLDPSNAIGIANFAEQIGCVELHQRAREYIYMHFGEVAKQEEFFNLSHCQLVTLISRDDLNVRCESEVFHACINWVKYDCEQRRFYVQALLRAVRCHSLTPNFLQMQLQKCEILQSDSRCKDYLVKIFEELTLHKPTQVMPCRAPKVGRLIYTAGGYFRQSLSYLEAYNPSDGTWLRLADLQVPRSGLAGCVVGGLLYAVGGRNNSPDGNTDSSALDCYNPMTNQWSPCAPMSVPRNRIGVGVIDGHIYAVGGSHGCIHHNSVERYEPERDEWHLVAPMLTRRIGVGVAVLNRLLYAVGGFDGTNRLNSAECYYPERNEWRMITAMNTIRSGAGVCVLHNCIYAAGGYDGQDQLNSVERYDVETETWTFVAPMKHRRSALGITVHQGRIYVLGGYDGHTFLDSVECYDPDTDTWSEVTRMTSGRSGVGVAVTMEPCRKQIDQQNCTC
EBV gp42 inh: EBV gp42 inhibition | Q1HVG2 | Fluorescence polarization binding assay, mP read-out | inhibition, % (tested at 21.74 µM) | 0.42% of 220,000 active | AID 1085; in the data active = inhibition above about 50%
Cardiac RTF inh: cardiac RTF calcium desensitization | P19429+P45379 | inhibition, % at 7.15 µM | 0.12% of 340,000 active | AID 493244 | IANBD-labeled cardiac RTF, Ca2+ fluorescence;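 active = inhibition above the mean inhibition of all tested compounds plus 3 SD, cut at about 17% in these data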;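 note: assay run at fixed EC70 calcium of 1.6 mM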
RTF Ca sens act: cardiac RTF calcium sensitization. IANBD-labeled TnC RTF fluorescence at EC20 calcium; 0% EC20 calcium, 100% full calcium. activation, % at 7.2 µM. AID 493008. 0.24% of 340,000 active. P19429+P45379;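 active = activation above the mean over all tested compounds plus 3 SD, cut at about 30% in these data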;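 note: rise in fluorescence read as greater calcium sensitivity of cardiac thin filaments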
eLon inh: inhibitors of E. coli Lon protease; P0A9M0; purified E. coli Lon protease, fluorescence polarization; inhibition, % at 7.94 µM; 0.42% of 360,000 active; in the data active = inhibition above about 13%, passing the limit was not always enough
E coli Lon conf: E. coli Lon inhibition confirmation; shares compounds with eLon inh; AID 602230; 31% of 1,400 active; inhibition, % at 7.94 µM; purified E. coli Lon, fluorescence polarization; in the data active = inhibition above about 16%
Each line names hits and unclear results; the compound was inactive in the other large screens (follow-up assays come after a bar, where shown).

Cc1[nH]c2ccc3ncccc3c2c1C	none
CCC(=O)N(CCc1ccc(OC)c(OC)c1)Cc1cc2ccc(C)cc2n2nnnc12	eLon inh 15.7 | E coli Lon conf inactive
O=C(NCc1cccs1)c1ccc2sc([C@H]3C[C@H](O)[C@@H](CO)O3)nc2c1	none (no result: C-LANA FP, Keap1-Nrf2 PPI, EBV gp42 inh, Cardiac RTF inh, RTF Ca sens act)
Cc1ccc2cccnc2c1NC(=S)NC(=O)c1ccccc1	eLon inh 19.2 | E coli Lon conf inactive
CCOC(=O)CC1C(=O)NCCN1c1nc2ccc(C)cn2c(=O)c1/C=C1\SC(=S)N(C(C)CC)C1=O (configuration not stated)	none (no result: C-LANA FP, Keap1-Nrf2 PPI, Cardiac RTF inh, RTF Ca sens act, eLon inh)
c1c2c(cc3sc(N4CCOCC4)nc13)OCCO2	none
COc1cccc(NC(=O)N(C)C[C@H]2Oc3ncc(Br)cc3C(=O)N([C@H](C)CO)C[C@H]2C)c1	eLon inh 13 (no result: C-LANA FP, Keap1-Nrf2 PPI, EBV gp42 inh, Cardiac RTF inh, RTF Ca sens act) | E coli Lon conf inactive
CN(C(=O)C(=O)c1cn(CC(=O)N2CCCC2)c2ccccc12)C1CCCCC1	eLon inh 39 (no result: EBV gp42 inh) | E coli Lon conf inactive
CC1CCCN(C(=O)CN2C(=O)NC(C)(c3ccc4ccccc4c3)C2=O)C1 (configuration not stated)	none (no result: EBV gp42 inh)
O=C(O)c1ccc2c3c(cccc13)C(=O)N(c1ccccc1)C2=O	none
O=C(Cn1nc(-c2ccccc2)c2ccccc2c1=O)Nc1cccnc1	none
COc1ccc(OC)c(C2C3CN(C(C)C)CC=C3C(C#N)=C(N)C2(C#N)C#N)c1 (configuration not stated)	none
COc1ccc(NC2CCCN(C(=O)c3ccc4[nH]c(C)c(C)c4c3)C2)cc1 (configuration not stated)	none (no result: EBV gp42 inh)
COc1ccc(/C=N/N2CCN(C)CC2)c(OC)c1OC	eLon inh 20 | E coli Lon conf inactive
CCN1CCN(Cc2ccc(NC(=O)c3ccc(C)c(NC(=O)c4nccn4C)c3)cc2C(F)(F)F)CC1	none
O=C(COC(=O)c1ccc(NS(=O)(=O)c2cccs2)cc1)Nc1nc2c(F)c(F)c(F)cc2s1	eLon inh 21 | E coli Lon conf inactive
FC(F)c1nc2ccccc2[nH]1	none
CCNC(=O)c1c(C)nc2ccccn12	eLon inh 16 | E coli Lon conf inactive
O=C(c1ccc2c(c1)CCN2S(=O)(=O)c1ccccc1)N1CCN(c2ccccc2F)CC1	eLon inh 18 (no result: EBV gp42 inh) | E coli Lon conf inactive
CCC(C)c1ccccc1N1CC(C(=O)NCCc2ccc(OC)c(OC)c2)CC1=O (configuration not stated)	none (no result: EBV gp42 inh)
Cc1ccccc1C(=O)N1CCN(c2ccc(N3CCOCC3)nn2)CC1	eLon inh 23 (no result: EBV gp42 inh) | E coli Lon conf inactive
Cc1cc2oc(=O)cc(CN3CCN(c4ccc(Cl)c(Cl)c4)CC3)c2cc1Cl	none (no result: C-LANA FP, Keap1-Nrf2 PPI, EBV gp42 inh, Cardiac RTF inh, RTF Ca sens act)
CCOC(=O)c1[nH]cnc1N=Nc1c(O)ccc2ccccc12	EBV gp42 inh 56, eLon inh 44 | E coli Lon conf 76
O=C(c1ccccc1C(=O)N1CCN(c2ccccc2)CC1)N1CCN(c2ccccc2)CC1	RTF Ca sens act 32, eLon inh 34 | E coli Lon conf 17
COc1ccc(CCN(C)S(=O)(=O)c2cn(C)c(=O)n(C)c2=O)cc1OC	none (no result: EBV gp42 inh)
CC(=O)n1nc(-c2ccc(C)cc2)nc1NCc1ccco1	none
Cc1[nH]c2ccccc2c1/C=N/NC(=O)CNC(=O)c1ccco1	none (no result: Cardiac RTF inh, RTF Ca sens act)
CCNC(=O)C1CCCN(C(=O)c2cc(C)oc2C)CC1 (configuration not stated)	none (no result: C-LANA FP, Keap1-Nrf2 PPI, EBV gp42 inh, Cardiac RTF inh, RTF Ca sens act)
Nc1nc(N=Nc2ccc(O)cc2)cc(=O)[nH]1	eLon inh 67 (no result: C-LANA FP, Keap1-Nrf2 PPI, EBV gp42 inh, Cardiac RTF inh, RTF Ca sens act) | E coli Lon conf 35
COc1ccc(Cl)cc1S(=O)(=O)N1CCC(C(=O)NCC2CCCO2)CC1 (configuration not stated)	none (no result: EBV gp42 inh)
CCC(CO)Oc1cc(NCc2cccnc2)c2ncn(C(C)C)c2c1 (configuration not stated)	eLon inh 27.4 (no result: EBV gp42 inh) | E coli Lon conf inactive
CC1CCN(C(=O)c2[nH]cnc2C(=O)Nc2ccccc2F)CC1	none (no result: C-LANA FP, Keap1-Nrf2 PPI, EBV gp42 inh, Cardiac RTF inh, RTF Ca sens act)
CN(C)c1ccnc2sc(C(=O)NCc3ccccc3)c(N)c12	none
CN(C)c1ccc(CNC(=O)C2Cc3c(-c4ccccc4Oc4ccccc4)ccnc3O2)cc1 (configuration not stated)	none (no result: C-LANA FP, Keap1-Nrf2 PPI, EBV gp42 inh, Cardiac RTF inh, RTF Ca sens act)
N#Cc1cnc(SCC(=O)N2CCCC2)nc1N	eLon inh 14 (no result: EBV gp42 inh) | E coli Lon conf inactive
CC1=C(C(=O)c2ccccc2)C(c2cccc([N+](=O)[O-])c2)NC(=S)N1 (configuration not stated)	eLon inh 26 | E coli Lon conf inactive
Cc1[nH]c2ccc3c(ncn3CCC#N)c2c1C	eLon inh 29 | E coli Lon conf inactive
COc1ccccc1C(=O)N1[C@@H](C(C)C)COc2cc(Br)ccc2S1(=O)=O	none (no result: EBV gp42 inh)
CCCc1cc(=O)n2nc(N3CCC(C(=O)N4CCN(c5cccc(OC)c5)CC4)CC3)sc2n1	eLon inh 24 (no result: EBV gp42 inh) | E coli Lon conf inactive
O=C(COC(=O)c1ccccc1C(=O)N1CCN(c2ccccc2)CC1)Nc1ccc(F)cc1	eLon inh 22 | E coli Lon conf inactive
N=c1c2c(-c3ccccc3)c(-c3ccccc3)n(Cc3ccco3)c2ncn1CCCN1CCOCC1	eLon inh 14 | E coli Lon conf inactive
CCCCN(C)c1c(C)nc2ccc(C(=O)N3CCN(C(C)=O)CC3)cn12	none (no result: C-LANA FP, Keap1-Nrf2 PPI, EBV gp42 inh, Cardiac RTF inh, RTF Ca sens act)
COc1cc(OC)c(C2Nc3ccccc3NC3=C2C(=O)CC(C)(C)C3)cc1OC (configuration not stated)	eLon inh 17 (no result: EBV gp42 inh) | E coli Lon conf inactive
CN(C)c1ccc(/C=C2/C[N+](C)(C)C/C(=C/c3ccc(N(C)C)cc3)C2=O)cc1	none (no result: EBV gp42 inh)
CN(C)c1ccc(/C=C2\CCCc3c2nc2ccccc2c3C(=O)O)cc1	none (no result: EBV gp42 inh)
CCN(CC)C(=S)Nc1ccc(Cl)c(Cl)c1	eLon inh 17 | E coli Lon conf 32
O=C(CN1C(=O)COc2ccc(S(=O)(=O)N3CCOCC3)cc21)Nc1cccc(Cl)c1	eLon inh 19 (no result: EBV gp42 inh) | E coli Lon conf inactive
CCN1CCc2c(sc(NC(=O)Cc3ccccc3)c2C(N)=O)C1	none (no result: EBV gp42 inh)
F[B-](F)(F)c1cncc2ccccc12	eLon inh 42 (no result: EBV gp42 inh) | E coli Lon conf 38
COc1ccc(C2=NN(C(=O)CSc3nc(=O)n4cccc(C)c4n3)C(c3ccc(C)cc3)C2)cc1 (configuration not stated)	none (no result: EBV gp42 inh)
CC(=O)O[C@@H]1[C@H](OC(=O)CC(C)C)c2c(ccc3ccc(=O)oc23)OC1(C)C	eLon inh 113 | E coli Lon conf inactive
O=C1C(Cl)=C(NCc2ccco2)C(=O)c2ccccc21	none (no result: EBV gp42 inh)

Screening results (PubChem)
